Assay outcomes (PubChem)
Compounds with a hit are over-represented: about 2.8% of the library has one in this group of screens.
KCNH2 3.1 inh – blocks the human KCNH2 3.1 channel isoform | activity change, % (tested at about 1.8 µM) | AID 720553 | 0.95% of 340,000 active | U2OS KCNH2 3.1, thallium flux FluxOr; stronger effect = lower value;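 active = maximum activity change below -70%; inconclusive = maximum activity change from -70% to -50%; inactive = maximum activity change above -50%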;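 also: thallium influx rate constant from kinetic fluorescence after stimulation buffer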
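Thallium flux via FluxOr fluorescence (Red40 quencher, 45 min loading) in U2OS cells virally expressing the KCNH2 3.1 isoform (1.77 x 10^8 /mL virus, overnight at 37 C). Rate constants from 2-min kinetic reads post-stimulation, normalised to positive and negative controls.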
GLP1R cytotox – cytotoxicity counter-screen for GLP-1 receptor inverse agonists; Potency, µM (titrated, usually from 38.3 µM), most hits filed as inhibitors; 0.13% of 410,000 active; HEK293 cAMP-luciferase reporter cells, luminescence, 24 h; AID 624418;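 also: loss of luciferase light is scored as toxicity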
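Quantitative HTS format, 1536 wells, 200 cells/uL seeded. Compounds: 23 nL, 24 h, 37 °C. Detection: luciferase reagent, luminescence at 12 min RT; decreased signal taken as cytotoxic.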
GLS inhibitor – blocks human kidney-isoform glutaminase activity; O94925; GLS enzymatic activity, qHTS titration; Potency, µM (highest dose often 45.5 µM), actives largely listed as inhibitors; 0.21% of 410,000 active
Target sequence (O94925 whole entry, looked up, canonical isoform): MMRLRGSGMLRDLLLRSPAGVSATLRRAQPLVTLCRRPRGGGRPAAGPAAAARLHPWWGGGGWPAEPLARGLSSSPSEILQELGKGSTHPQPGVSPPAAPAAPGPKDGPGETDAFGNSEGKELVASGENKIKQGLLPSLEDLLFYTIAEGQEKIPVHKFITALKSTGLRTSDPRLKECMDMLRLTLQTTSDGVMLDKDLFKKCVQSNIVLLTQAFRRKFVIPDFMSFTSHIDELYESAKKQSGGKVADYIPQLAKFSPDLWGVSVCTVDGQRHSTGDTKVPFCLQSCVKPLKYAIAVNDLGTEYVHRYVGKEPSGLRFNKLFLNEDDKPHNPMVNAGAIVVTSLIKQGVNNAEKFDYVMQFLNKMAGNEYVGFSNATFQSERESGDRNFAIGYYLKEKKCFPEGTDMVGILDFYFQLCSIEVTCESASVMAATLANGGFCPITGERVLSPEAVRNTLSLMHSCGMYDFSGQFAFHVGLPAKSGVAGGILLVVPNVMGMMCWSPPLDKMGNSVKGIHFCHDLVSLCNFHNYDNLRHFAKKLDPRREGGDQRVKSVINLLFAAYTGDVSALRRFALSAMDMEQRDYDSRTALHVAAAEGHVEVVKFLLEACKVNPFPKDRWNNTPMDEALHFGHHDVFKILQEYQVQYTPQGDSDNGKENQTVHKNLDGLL
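Coupled fluorescence readout: glutamate oxidase/HRP/Amplex Red detect glutamate formed by hKGA from L-glutamine (1 mM solution added). Buffer 45 mM KH2PO4 pH 8.2, 0.02% Tween-20; reads at t0 and 30 min RT.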
GLP-1R inv ag – acts as inverse agonist at human GLP-1 receptor | HEK293 GLP-1R CRE-luciferase, luminescence, 24 h; GLP-1R form is constitutively active | Potency, µM (top dose mostly 38.3 µM), hits mostly inhibitors | 1.6% of 410,000 active | P43220; also: nearly all actives have a fitted effect of over 55% in size
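qHTS in 1536-well format: reporter HEK293 cells expressing constitutive GLP-1R activity in DMEM + 10% Nu serum, 24 hr with compounds at 37 deg C, luminescence read after 12 min with detection reagent.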
GLP-1R agonist – activates the human GLP-1 receptor | P43220 | HEK293 GLP-1R CRE-luciferase, luminescence, 4-6 h; cells express a hypersensitive GLP-1R form | Potency, µM (top dose mostly 45.6 µM), actives largely listed as activators | 0.007% of 380,000 active
KCNH2 WT inh – KCNH2 (human, wildtype) channel inhibition; Q12809; U2OS, BacMam KCNH2, thallium flux FluxOr; stronger effect = lower value; activity change, % at 1.84 µM; 0.37% of 340,000 active;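 active = maximum activity change below -70%; inconclusive = maximum activity change between -70% and -50%; inactive = maximum activity change above -50%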
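U2OS cells were transduced with wild-type KCNH2 virus (2.03 x 10^8 / mL) for 4 h at room temperature, then cultured overnight at 37 C. Thallium flux was read with FluxOr dye. Rate constants were normalized to DMSO controls.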
Large screens that a line does not name were inactive. Unless noted, calls follow the shape of the dose curve; as a rule, active = well fitted curve in the direction sought with a large enough effect; inconclusive = small, poorly fitted or top-dose-only effect, or another doubt; inactive = no such curve, though single readings can be large; an effect the other way counts as inactive or inconclusive.

COc1ccc(NC(=O)Nc2cccc3[nH]c([C@@H]4O[C@H](CO)[C@@H](O)[C@H](O)[C@H]4O)nc23)cc1OC1CCCC1	none (no result: KCNH2 3.1 inh, KCNH2 WT inh)
CCOc1ccc(N2C(=O)CC(N3CCN(c4ccc([N+](=O)[O-])cc4)CC3)C2=O)cc1 (centres undefined)	KCNH2 3.1 inh -91
COc1ccc(OC)c(CCNC(=O)CCn2c(=O)c3cccn3c3cccnc32)c1	none (no result: KCNH2 3.1 inh, GLP-1R agonist, KCNH2 WT inh)
COC(=O)[C@@]12CCCCN1[C@H](c1ccc(-c3ccc(F)cc3)c(OC)c1)[C@@H]1C(=O)N(C)C(=O)[C@@H]12	GLP-1R inv ag 10µM
OC(COc1ccc2ccccc2c1)CN1CCN(c2ccc(F)cc2)CC1 (centres undefined)	KCNH2 3.1 inh -74.0
O=c1oc2ccccc2cc1-c1nc2ccccc2o1	none
CC(C)c1ccc(NC(=O)CSc2n[nH]c(=O)n2Cc2ccco2)cc1	KCNH2 3.1 inh -88
CCCCn1c(=O)c2ccccc2n2c(=S)[nH]nc12	GLS inhibitor 12.6µM
Cc1cccc(C)c1NC(=O)CN	GLS inhibitor inconclusive
CCCC1=Nc2cc(C(=O)NC(C)c3ccccc3)ccc2Sc2ccc(C)cc21 (centres undefined)	GLP-1R inv ag 4.5µM (no result: KCNH2 3.1 inh, KCNH2 WT inh)
CC(=O)c1ccc(Nc2nc3c(S(=O)(=O)c4ccccc4)nnn3c3ccc(Cl)cc23)cc1	none (no result: KCNH2 3.1 inh, GLP-1R agonist, KCNH2 WT inh)
S=C(Nc1cccc(Br)c1)c1ccccc1	GLP-1R inv ag 13µM
Oc1ccc(Nc2nc(-c3cccnc3)cs2)cc1	GLS inhibitor 5µM
COc1ccc(NC(=O)c2c(C(=O)Nc3ccccc3)sc3nc(C)cc(=O)n23)cc1	none (no result: KCNH2 3.1 inh, GLP-1R agonist, KCNH2 WT inh)
O=C(NC1=C(Nc2ccc(Cl)cc2)C(=O)c2ccccc2C1=O)c1ccccc1	GLP1R cytotox inconclusive, GLP-1R inv ag inconclusive
CCOc1cccc2sc(N(CCCN(C)C)C(=O)c3ccc(S(=O)(=O)N(C)c4ccccc4)cc3)nc12	KCNH2 3.1 inh -85.2, GLP1R cytotox inconclusive, GLP-1R inv ag inconclusive, KCNH2 WT inh -106.4
CC(NC(=O)C(=O)N1CCOCC1)C(c1cccs1)N1CCN(c2ccccc2F)CC1 (centres undefined)	KCNH2 3.1 inh -122
O=C(NCCCN1CCOCC1)c1ccc2c(c1)N(Cc1ccccc1)C(=O)c1ccccc1S2	GLP-1R inv ag inconclusive
O=C(NCCCCc1ccccc1)c1ccccc1	none
CCCN1CCC(N2CCN(c3cccc(C(F)(F)F)c3)CC2)CC1	KCNH2 3.1 inh -97
COc1ccc2c(c1)CCc1c(C(=O)Nc3c(C)nn(Cc4ccccc4Cl)c3C)noc1-2	GLP-1R inv ag 10µM (no result: KCNH2 3.1 inh, GLP-1R agonist, KCNH2 WT inh)
CCS(=O)(=O)N1CCN(C(=O)COc2ccc(-c3ccccc3)cc2)CC1	none
CCc1cccc(N2C(=O)CSC23C(=O)Nc2ccccc23)c1 (centres undefined)	none (no result: KCNH2 3.1 inh, KCNH2 WT inh)
CC(C)OC(=O)NC(c1ccccc1)C(Cl)(Cl)Cl (centres undefined)	GLP-1R inv ag 11.2µM
O=C1Cc2cccc(=O)c(O)c2C(=O)O1	GLS inhibitor 4µM
CCSc1cc(N2CC(C)OC(C)C2)nc(-c2ccccc2Cl)n1 (centres undefined)	GLP-1R inv ag 10µM
Cc1ccc(NC(=O)c2ncn(CCCN(CCCn3cnc(C(=O)Nc4ccc(C)c(C)c4)n3)Cc3ccc4[nH]ccc4c3)n2)cc1C	KCNH2 3.1 inh -77.1, GLP-1R inv ag inconclusive, KCNH2 WT inh -90.6
CCOC(=O)C1=C(C)NC(C)=C(C(=O)OCC)C1c1cccc([N+](=O)[O-])c1	GLP-1R inv ag 10µM
Cc1cccc(CCNC(=O)CN(c2ccc(C(C)C)cc2)S(=O)(=O)c2c(C)nn(C)c2C)c1	none (no result: KCNH2 3.1 inh, GLP-1R agonist, KCNH2 WT inh)
O=c1cc(CN2CCN(c3ccccc3)CC2)c2cc(O)c(-c3ccccc3)cc2o1	none
Cc1cccc(N2CCN(S(=O)(=O)c3ccc(-c4cnc(C5CC5)o4)cc3)CC2)c1C	GLP-1R inv ag 11µM (no result: KCNH2 3.1 inh, GLP-1R agonist, KCNH2 WT inh)
Cc1ccc(SCc2cn3ccccc3n2)cc1	GLP1R cytotox inconclusive, GLP-1R inv ag inconclusive
CC(CNC(=O)Cn1ccc2cc(S(=O)(=O)N3CCCCC3)ccc21)c1ccccc1 (centres undefined)	GLP-1R inv ag inconclusive (no result: KCNH2 3.1 inh, GLP-1R agonist, KCNH2 WT inh)
COc1ccc(NC2CC(=O)N(c3cc([N+](=O)[O-])ccc3C)C2=O)cc1 (centres undefined)	GLS inhibitor 7.1µM
Cc1ccc(-n2ncc3c(Nc4ccc(Oc5ccccc5)cc4)ncnc32)c(C)c1	GLP-1R inv ag 10µM (no result: KCNH2 3.1 inh, GLP-1R agonist, KCNH2 WT inh)
CCC1CCCCN1C(=O)CCS(=O)(=O)c1ccc2c(c1)CCN2C(C)=O (centres undefined)	none
COc1ccc(NC(=O)C2=NN(c3ccccc3)C(=O)CC2)cn1	none
O=C(Cn1cc(S(=O)(=O)c2ccccc2)c(=O)c2cc3c(cc21)OCO3)Nc1ccc(Cl)cc1	none (no result: KCNH2 3.1 inh, KCNH2 WT inh)
CC(=O)N1/C(=C/c2ccc(N(C)C)cc2)C(=O)c2ccccc21	GLP1R cytotox inconclusive, GLP-1R inv ag 10µM
c1csc(-c2nc3c4ccccc4c4ccccc4c3[nH]2)c1	GLP-1R inv ag 5µM
COc1ccc(-n2ncc(C(=O)Nc3ccc4c(c3)OCCO4)c2C2CCN(C(=O)OC(C)(C)C)CC2)cc1	GLP-1R inv ag inconclusive (no result: KCNH2 3.1 inh, GLP-1R agonist, KCNH2 WT inh)
Cc1cccc(C)c1NC(=S)NCCc1ccc(O)c(O)c1	GLS inhibitor 4µM
COc1ccc(-c2csc(N)n2)cc1F	KCNH2 WT inh -123
O=c1c(S(=O)(=O)c2ccc(Cl)cc2)cn(Cc2cccc(F)c2)c2ccc(F)cc12	KCNH2 3.1 inh -82, KCNH2 WT inh inconclusive
Cc1n[nH]c(C)c1Sc1ccccc1N=Cc1cc(Cl)cc([N+](=O)[O-])c1O	GLS inhibitor inconclusive, KCNH2 WT inh -133
Cc1cc(Nc2cccc(Cl)c2)nc2ccc(NC(=O)c3cccnc3)cc12	GLP1R cytotox inconclusive, GLP-1R inv ag inconclusive (no result: KCNH2 3.1 inh, KCNH2 WT inh)
Cc1ccc2c(c1C)NC(C(=O)O)C1CC=CC21 (centres undefined)	GLS inhibitor inconclusive
O=C(CNC(=S)N(CCCN1CCOCC1)Cc1cccs1)NCc1ccc(Cl)cc1	KCNH2 3.1 inh -83, GLP-1R inv ag inconclusive, KCNH2 WT inh -84
CC(C)(C)C(=O)Nc1nc(-c2ccc3c(c2)OCO3)cs1	GLP-1R inv ag 10µM
O=C(CCC(=O)N1CCN(c2ccc(C(F)(F)F)cn2)CC1)c1cccs1	none
CCCCOc1ccc(CNC(=O)c2cnc3sc(N4CCC(C)CC4)nn3c2=O)cc1	none (no result: KCNH2 3.1 inh, GLP-1R agonist, KCNH2 WT inh)
C=CCN1C(c2ccc(Br)cc2)=CS/C1=C(\C#N)c1nnc(N2CCOCC2)n1-c1ccccc1	GLP-1R inv ag 7.1µM
